KDM5B inh: KDM5B demethylase inhibition. Q9UGL1. KDM5B demethylase, FDH-coupled NADH fluorescence (FDH is formaldehyde dehydrogenase). Potency, µM (titrated, usually from 57.7 µM), usual class: inhibitors. hit rate 2.6% among 220,000; active = well fitted inhibition curve with a large enough effect; also: nearly all actives have a fitted effect of over 70% in size
Target sequence (Q9UGL1 whole entry, looked up): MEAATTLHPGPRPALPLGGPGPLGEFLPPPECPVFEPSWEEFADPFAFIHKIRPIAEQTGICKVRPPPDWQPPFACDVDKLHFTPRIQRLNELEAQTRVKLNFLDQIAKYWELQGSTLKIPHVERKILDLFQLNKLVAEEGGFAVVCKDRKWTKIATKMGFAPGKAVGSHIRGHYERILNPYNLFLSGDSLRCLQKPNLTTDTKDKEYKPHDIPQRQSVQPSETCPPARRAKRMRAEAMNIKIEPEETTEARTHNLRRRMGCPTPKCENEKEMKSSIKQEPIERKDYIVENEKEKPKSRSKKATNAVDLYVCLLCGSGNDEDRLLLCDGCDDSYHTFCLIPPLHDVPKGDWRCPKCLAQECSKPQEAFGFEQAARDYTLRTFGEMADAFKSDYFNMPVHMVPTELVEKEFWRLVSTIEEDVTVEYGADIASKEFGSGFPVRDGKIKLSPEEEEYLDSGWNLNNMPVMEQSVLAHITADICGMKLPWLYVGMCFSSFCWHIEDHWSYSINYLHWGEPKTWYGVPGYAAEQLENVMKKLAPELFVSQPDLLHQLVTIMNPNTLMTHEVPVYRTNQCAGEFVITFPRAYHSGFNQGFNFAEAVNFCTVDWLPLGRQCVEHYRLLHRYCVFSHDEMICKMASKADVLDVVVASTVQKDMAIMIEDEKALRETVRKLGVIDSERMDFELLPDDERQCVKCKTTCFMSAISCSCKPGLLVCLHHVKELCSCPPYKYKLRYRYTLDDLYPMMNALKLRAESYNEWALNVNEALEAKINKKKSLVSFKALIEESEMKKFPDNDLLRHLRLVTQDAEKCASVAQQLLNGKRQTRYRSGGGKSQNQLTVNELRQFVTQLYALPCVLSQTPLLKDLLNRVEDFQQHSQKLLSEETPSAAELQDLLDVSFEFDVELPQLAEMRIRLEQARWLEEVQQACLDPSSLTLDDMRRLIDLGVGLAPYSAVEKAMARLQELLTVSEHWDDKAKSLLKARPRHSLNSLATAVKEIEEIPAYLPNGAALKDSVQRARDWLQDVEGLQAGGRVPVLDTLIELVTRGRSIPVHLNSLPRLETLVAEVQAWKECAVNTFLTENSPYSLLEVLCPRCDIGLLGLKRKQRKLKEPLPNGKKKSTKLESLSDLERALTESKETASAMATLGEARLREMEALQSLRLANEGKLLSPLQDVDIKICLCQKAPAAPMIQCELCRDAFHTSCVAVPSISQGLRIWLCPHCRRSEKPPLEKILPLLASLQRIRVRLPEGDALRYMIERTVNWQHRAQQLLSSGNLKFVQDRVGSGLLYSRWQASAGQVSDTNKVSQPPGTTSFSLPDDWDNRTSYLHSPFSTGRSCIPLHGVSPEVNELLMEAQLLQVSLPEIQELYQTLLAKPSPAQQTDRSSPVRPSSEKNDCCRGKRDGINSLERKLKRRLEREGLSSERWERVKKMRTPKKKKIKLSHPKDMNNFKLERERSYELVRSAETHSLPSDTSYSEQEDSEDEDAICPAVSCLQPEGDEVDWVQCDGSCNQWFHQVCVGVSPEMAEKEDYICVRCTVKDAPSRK
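Inhibition is measured as reduced NADH fluorescence generation from FDH coupling to formaldehyde release. Truncated KDM5BΔAP at 200 nM final acts on H3K4me3 peptide (12.5 µM in substrate mix) in pH 7.5 HEPES buffer with Tween-20, 30 min, room temperature.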
Each line names hits and unclear results; the compound was inactive in the other large screens. This is one part of a sample in which hits are shown more often than they occur.

Cc1ccc(-c2cnc(CCC(=O)Nc3ccccc3O)o2)cc1C	none
COc1cc(C(=O)NC[C@@H]2CC[C@H]3C[C@@H]2C3(C)C)nc2ccccc12	none
COCC(=O)NC[C@@H]1C=C(C)[C@H](CC(=O)N2CCCC2)C[C@H]1C(C)C	none
Cc1ccc(-c2cc(N3CCCN(C(=O)c4cccnc4)CC3)n[nH]2)cc1C	none
O=C(NCc1cccnc1)[C@@H]1C[C@@H](O)CN1C1CCN(C(=O)c2ccsc2)CC1	none
CNC(=O)[C@@H]1CN(C(=O)c2ccc(F)cn2)C[C@H]1COC	none
COc1ccc(Oc2coc3cc(OCc4ccccc4F)ccc3c2=O)cc1	none
CCCOc1ccc(/C=C(/C#N)c2nc3ccccc3[nH]2)cc1	none
COc1ccc(OC)c(C2CCCN2CC(=O)N(C)c2ccccc2)c1 (stereo not given)	none
COc1ccc(-c2cnc(Nc3ccccc3)c3c2CCO3)cn1	KDM5B inh 39.8µM
CCc1noc(-c2cccn3c(CNC(=O)c4cc(C)ccc4C)nnc23)n1	KDM5B inh 10µM
Cc1ccc(-c2cnc([C@@H]3COCCN3CC3CC3)[nH]2)cc1	none
Cc1cc(-c2cc3c(cn2)N(C)CCN(C)C3)ccn1	KDM5B inh 32µM
CC(C)(N)C(=O)N1CCN(c2nc(-c3ccccc3)nc3c2CCC3)CC1	none
COc1ccc(C(=O)N[C@@H]2CCC[C@@H]2C(=O)NCCN2CCCCC2)cn1	none
COCCn1ccc2c(C3=CCOCC3)nc(-c3ccc4c(c3)CNC4=O)cc21	KDM5B inh 11.2µM
CN(c1ccccc1)c1cc(=O)c2ccnc(NCC3CCOCC3)c2o1	none
COc1ccccc1-c1cc(-c2cccs2)nc2c(C)noc12	KDM5B inh 35.5µM
COCC(=O)N1CCC(Oc2ccc(C(=O)NCCN3CCNC3=O)cc2)CC1	none
Cc1cnc(NC(=O)c2ccc3c(c2)OCCN(c2ccccc2)C3)s1	KDM5B inh 28µM
Cc1nc(CCC(=O)NCc2ccc3[nH]c(-c4ccccc4F)c(C)c3c2)n[nH]1	KDM5B inh 25µM
Cc1ccc(NC(=O)CN(C)C(=O)C(C)N(C)Cc2ccccc2F)cc1 (stereo not given)	none
O=C(CCSc1nc(Cl)nc2nc[nH]c12)NCc1ccccc1	none
Cc1ccc(NC(=O)N2Cc3[nH]cnc3C[C@H]2c2nc(-c3cccc([N+](=O)[O-])c3)no2)cc1	none
Cc1ccc2oc(C(=O)NC3CC(=O)N(C(C)C)C3)c(C)c2c1 (stereo not given)	KDM5B inh 25.1µM
CN(C)c1cccc(NC(=O)Cc2c[nH]c3ncc(-c4cccnc4)cc23)c1	none
COCCC(=O)N1CC(Oc2ccc(-c3noc(-c4ccccc4)n3)cc2)C1	none
c1ccc(Cn2ccnc2C2CCN(c3ncnc4ccsc34)CC2)nc1	none
O=c1[nH]nc2n1CCN(Cc1ccc(F)c(Br)c1)CC2	none
CCCn1c(=O)[nH]c(=O)c2c1nc(-c1ccc(C)cc1)n2CCN1CCOCC1	none
COCC(=O)N[C@H]1CO[C@H]2[C@@H]1OC[C@@H]2Nc1nccc(-c2ccc(OC)cc2)n1	KDM5B inh 35µM
Cc1ccc(-c2nn(CCC(=O)Nc3ccc(Cl)cc3)c(=O)c3ccccc23)cc1	none
COc1cccc(C(=O)N2C(C(=O)NC(C)C)COC23CCN(C(=O)c2ccccc2F)CC3)c1 (stereo not given)	none
Cc1ccc(NC(=O)Cn2ccn3nc4c(c3c2=O)CCCCC4)cc1C	none
O=C(NCc1ccccn1)c1cccc2ccccc12	none
COc1ccc(C(=O)NCc2nnc3ccc(-c4ccc(C)c(C)c4)nn23)cc1F	KDM5B inh 32µM
COc1ccc(-c2c(C(=O)O)sc3c2NC(=O)CC32C(=O)Nc3c(C)cccc32)cc1 (stereo not given)	none
Cc1ccc(C(=O)C(C)OC(=O)c2cc3ccccc3oc2=O)cc1 (stereo not given)	none
CNC(=O)[C@@H]1C[C@@H](O)CN1C1CCN(C(=O)CCc2nc3ccccc3s2)CC1	none
O=C(O)CNS(=O)(=O)c1cccc(Br)c1	none
COc1ccc(C(=C(Cl)Cl)c2ccc(OC)cc2)cc1	none
COc1ccccc1OCc1cc(C(=O)NCc2ccc3c(c2)OCO3)n[nH]1	none
CN(C)c1cccc(Oc2nnnn2[C@H]2CO[C@H]3[C@@H]2OC[C@@H]3NC(=O)Nc2ccc(Oc3ccccc3)cc2)c1	none
O=C1OCCCN1CCNc1ccc(-c2nc(-c3ccccc3F)no2)cn1	KDM5B inh 28µM
CC(C)C(=O)N1CCC2(CC1)OC(=O)N(Cc1ccccc1)C2(C)c1ccccc1 (stereo not given)	none
CC1=NS(=O)(=O)N(Cc2ccccc2)C=C1C(=O)OCc1noc(-c2cccc(F)c2)n1	none
COCC(=O)N1CCCN(Cc2cccnc2)c2ccccc21	none
O=S(=O)(NCC(c1cccnc1)S(=O)(=O)c1ccccc1)c1ccc(Cl)cc1 (stereo not given)	none
CN(C)C[C@@H]1CN(C2CCOCC2)C[C@H]1NC(=O)c1ccc2cc[nH]c2c1	none
CN1CCC(Oc2nccnc2N2CCOCC2)C1 (stereo not given)	none
COc1ccc(OCCNC(=O)Cc2n[nH]c(=O)c3ccccc23)cc1	none
O=C(CCS(=O)(=O)Cc1ccccc1)Nc1cc(C(F)(F)F)ccc1Cl	none
N#Cc1ccc(CN2CC[C@H](c3nnc(-c4ccccc4)o3)C2)cc1	none
C=CCn1nc(C(=O)N2CCOCC2)c2c1CCC(NCC1(c3ccccc3)CCOCC1)C2 (stereo not given)	none
CC(C(=O)Nc1ccccc1)n1nc(-c2ccccc2)c2c(c1=O)CCCC2 (stereo not given)	none
CCOc1ccccc1C(=O)N1CCN(c2cc(-c3cccs3)[nH]n2)CC1	none
COc1ccc(CCNC(=O)C2CCCN(c3ccc4nnc(C(F)(F)F)n4n3)C2)cc1 (stereo not given)	none
CC(C)CNc1ccc2c(n1)C(C)(C(=O)NC1CC1)CN(Cc1ccccc1)C2 (stereo not given)	none
CCOc1ccccc1C1NC(=O)N(CC(=O)N(CC)c2ccccc2)C2=C1C(=O)OC2 (stereo not given)	none
CSc1cccc(NC(=O)c2cc3c(N4CCSCC4)nc(C)cn3n2)c1	KDM5B inh 25.1µM
CNC(=O)C1(C)CN(Cc2ccccc2)Cc2ccc(Nc3ccccc3)nc21 (stereo not given)	KDM5B inh 35.5µM
CN(CC1CCOCC1)C(=O)c1ccc(C(F)(F)F)cc1	none
COCCN1Cc2ccc(Nc3ccc(OC)cc3)nc2C(C)(C(=O)Nc2ccccc2)C1 (stereo not given)	KDM5B inh 31.6µM
COC(=O)[C@H]1CCCN1C(=O)[C@@H]1[C@@H](NC(=O)NC(C)C)CCN1C(=O)c1cccn1C	none
COc1ccc(C(=O)N2CCC(C(=O)N3CCCCCCNC(=O)CC3)CC2)cc1	none
CC(=O)N1CCC2(C1)N=C(c1ccncc1)C(=O)N2 (stereo not given)	none
Cc1noc([C@H]2CCN(C(=O)Nc3ccc4c(c3)OCCO4)C[C@H]2NC(=O)C2CC2)n1	none
NC(=O)CSc1cc(C(=O)NC2CC2)c2ccccc2n1	none
CCOC(=O)C1CCN(C(=O)c2cc(-c3ccncc3)cn2Cc2ccccc2C)CC1	none
COc1cccc(CNC(=O)CSC2=NC3(CCCCC3)N=C2c2cccs2)c1	none
CCCCc1ncc(CN2CCCC(c3cccc(C(=O)O)c3)C2)[nH]1 (stereo not given)	none
CCCCc1ncc(-c2c(-c3ccccc3)ncn2CCC2CCCN2C)[nH]1 (stereo not given)	KDM5B inh 10µM
COc1ccc(C(CC(=O)NCc2cccnc2)c2ccccc2)cc1 (stereo not given)	none
CCN(CC)C(=O)N1CCCC(Cc2ncc(C)n2Cc2ccc(F)cc2)C1 (stereo not given)	none
Cc1ccccc1C(CC(=O)NCc1cccnc1)c1ccccc1 (stereo not given)	none
CCC(O)C(=O)N1CCc2onc(-c3ccc(-c4ccccc4)cc3)c2C1 (stereo not given)	none
CCCn1nc(C(=O)OCc2ccc(C#N)cc2)c2ccccc2c1=O	none

Source: PubChem (National Center for Advancing Translational Sciences (NCATS))
